Measured values from PubChem BioAssay (NCATS).
Inconclusive results are not listed. Where a call stands in place of a potency, no number is given. Calls of active or inactive are those of the source. The call rests on the fitted dose curve; in most records, active means well fitted cell-killing curve with a large enough effect; inconclusive means small, poorly fitted or top-dose-only effect; inactive means no such curve, though single readings can be large or run the other way.

Assay: Quantitative High-Throughput drug screen in 47 multiple myeloma cell lines against the NCATS MIPE library collection: NCIH929_DSMZ cell viability assay (AID 1918978); further: nearly all actives have a fitted effect of over 35% in size
Settings: NCI-H929 myeloma viability, CellTiter-Glo ATP, 48 h; series mostly up to 45.8 µM
Excerpt: PI: Beverly A. Mock Ph.D.
Laboratory of Cancer Biology and Genetics,
Center for Cancer Research, National Cancer Institute,
National Institute of Health, Bethesda, Maryland
Drug resistance and disease progression are common in multiple myeloma (MM) patients, underscoring the need for new therapeutic combinations. […] We hypothesized that effective combinations would reduce MYC expression and enhance p16 activity. […] These preclinical data identify potentially useful drug combinations for evaluation in drug-resistant MM and reveal potential mechanisms of combined drug sensitivity.
Described herein is the primary MIPE qHTS used to cherrypick compounds. Validated compounds were then further tested for potential synergistic activiy.
[1] Peat TJ, Gaikwad SM, Dubois W, Gyabaah-Kessie N, Zhang S, Gorjifard S, Phyo Z, Andres M, Hughitt VK, Simpson RM, Miller MA, Girvin AT, Taylor A, Williams D, D'Antonio N, Zhang Y, Rajagopalan A, Flietner E, Wilson K, Zhang X, Shinn P, Klumpp-Thomas C, McKnight C, Itkin Z, Chen L, Kazandijian D, Zhang J, Michalowski AM, Simmons JK, Keats J, Thomas CJ, Mock BA. Drug combinations identified by high-throughput screening promote cell cycle transition and upregulate Smad pathways in myeloma. Cancer Lett. 2023 Aug 1;568:216284. doi: 10.1016/j.canlet.2023.216284. Epub 2023 Jun 24. PMID: 37356470; PMCID: PMC10408729.
SEQUENCE No. (e.g., 1, 2, 3, etc.); […] (e.g., Cells, Incubation, Reagent, etc.); VALUE and DESCRIPTION.
1; Cells; 5 uL; white, solid bottom 1536-well Greiner assay plate.
2; Compounds; 23 nL; Kalypsis pin tool (Wako USA) equipped with a 1536-well pin head to transfer to the assay plates.
3; Incubation; 48 hours; 37C incubation.
4; Reagent;5uL; CellTiter Glo (Promega).
5; Detector; 425V; Luminescence; Viewlux PerkinElmer.
NOTES (numbers refer to Sequence numbers above)
1. The cell-based screening methods employed in this study were like those previously published. Briefly, the corresponding myeloma cell lines were screened in 1,536-well plates with 500 cells, 5-uL per well for inhibition of cell viability (assessed by measuring ATP levels with CellTiterGlo).
2. NCATS MIPE 4.0 library of approved and investigational drugs were added using the Kalypsis pin tool. Wells treated with DMSO only for 100% viability and media only for 0% viability were used as controls.
3. The assay plates were covered and incubated for 48 hours in a 37C, 5% CO2 incubator with controlled humidity.
4. After 48 hours, CellTilter-GloTM luminescent substrate mix (Promega) reagent was added to the assay plate and plates we incubated for 5 min at room temperature.
5. Signal was measured as median relative luminescence units on a ViewLux (PerkinElmer) multiplate reader.
[1] Heske CM, Davis MI, Baumgart JT, Wilson K, Gormally MV, Chen L, Zhang X, Ceribelli M, Duveau DY, Guha R, Ferrer M, Arnaldez FI, Ji J, Tran HL, Zhang Y, Mendoza A, Helman LJ, Thomas CJ. Matrix Screen Identifies Synergistic Combination of PARP Inhibitors and Nicotinamide Phosphoribosyltransferase (NAMPT) Inhibitors in Ewing Sarcoma. Clin Cancer Res. 2017 Dec 1;23(23):7301-7311. doi: 10.1158/1078-0432.CCR-17-1121. Epub 2017 Sep 12. PMID: 28899971; PMCID: PMC6636827.
Potency means the concentration at half of the fitted maximal effect.

Row | SMILES | Potency
1 | CNCC(O)c1ccc(O)cc1 (stereo unspecified) | inactive
2 | O=P1(NCCCl)OCCCN1CCCl (stereo unspecified) | inactive
3 | Cn1c(CCCC(=O)O)nc2cc(N(CCCl)CCCl)ccc21 | 13.2 µM (active)
4 | COC1(CS(=O)c2ccccc2)CCN(CCc2c[nH]c3ccc(F)cc23)CC1 (stereo unspecified) | inactive
5 | N[C@@H](Cc1ccc(N(CCCl)CCCl)cc1)C(=O)O | 3.32 µM (active)
6 | C#CCN(C)[C@H](C)Cc1ccccc1 | inactive
7 | C[C@@H]1[C@@H](CC(C[C@H]2O[C@@H]3O[C@]4(C)CC[C@@H]5[C@H](C)CC[C@@H]([C@H]2C)[C@@]35OO4)C[S+](=O)([O-])c2ccc(COC(=O)N(C)C)cc2)O[C@@H]2O[C@]3(C)CC[C@H]4[C@H](C)CC[C@@H]1[C@@]24OO3 (stereo partly specified) | 0.0833 µM (active)
8 | CN(C)CCN(C)CCc1ccc(Cl)c(Cl)c1 | inactive
9 | C[C@@H]1O[C@@H](O[C@H]2C[C@@H](O)[C@]3(CO)[C@H]4[C@H](O)C[C@]5(C)[C@@H](C6=CC(=O)OC6)CC[C@]5(O)[C@@H]4CC[C@]3(O)C2)[C@H](O)[C@H](O)[C@H]1O | 0.059 µM (active)
10 | NCC1(CC(=O)O)CCCCC1 | inactive
11 | COc1ccc(C(=O)c2c(C)n(CCN3CCOCC3)c3ccccc23)cc1 | inactive
12 | Cc1cccc(C)c1NC(=O)CN1CCCC1=O | inactive
13 | Cc1cc(SCc2sc(-c3ccc(C(F)(F)F)c(F)c3)nc2C)ccc1OCC(=O)O | 20.9 µM (active)
14 | CN(C)[C@@H]1C(=O)C(C(N)=O)=C(O)[C@@]2(O)C(=O)C3=C(O)c4c(O)cccc4[C@@](C)(O)[C@H]3C[C@@H]12 | inactive
15 | COC[C@@H](NC(C)=O)C(=O)NCc1ccccc1 | inactive
16 | CNC(=O)c1ccc(N2C(=S)N(c3ccc(C#N)c(C(F)(F)F)c3)C(=O)C23CCC3)cc1F | 1.32 µM (active)

Row | SMILES | Potency
17 | CN(C)CCc1ccc(O)cc1 | inactive
18 | COc1ccc(C(CN(C)C)C2(O)CCCCC2)cc1 (stereo unspecified) | inactive
19 | CC1=C2C[C@@H]3[C@@H](CC=C4C[C@@H](O)CC[C@@]43C)[C@@H]2CC[C@]12O[C@H]1C[C@H](C)CN[C@H]1[C@H]2C | inactive
20 | C[C@@H]1[C@@H](C(=O)C[C@H]2O[C@@H]3O[C@]4(C)CC[C@@H]5[C@H](C)CC[C@@H]([C@H]2C)[C@@]35OO4)O[C@@H]2O[C@]3(C)CC[C@H]4[C@H](C)CC[C@@H]1[C@@]24OO3 | 0.132 µM (active)
21 | COC[C@H]1OC(=O)c2coc3c2[C@@]1(C)C1=C(C3=O)C2CCC(=O)[C@@]2(C)C[C@H]1OC(C)=O (stereo partly specified) | 0.469 µM (active)
22 | CCCC(C)(COC(N)=O)COC(=O)NC(C)C (stereo unspecified) | inactive
23 | CC(C)CC(N(C)C)C1(c2ccc(Cl)cc2)CCC1 (stereo unspecified) | inactive
24 | CC(O)(CS(=O)(=O)c1ccc(F)cc1)C(=O)Nc1ccc(C#N)c(C(F)(F)F)c1 (stereo unspecified) | 0.187 µM (active)
25 | COc1ccc2c(c1OC)CN1CCc3cc4c(cc3C1C2)OCO4 (stereo unspecified) | inactive
26 | Cn1cc(C2=C(c3cn(C4CCN(Cc5ccccn5)CC4)c4ccccc34)C(=O)NC2=O)c2ccccc21 | 5.9 µM (active)
27 | O=C1CC[C@@]2(O)[C@H]3Cc4ccc(O)c5c4[C@@]2(CCN3CC2CC2)[C@H]1O5 | inactive
28 | Fc1ccc(C(OCCN2CCN(CCCc3ccccc3)CC2)c2ccc(F)cc2)cc1 | 13.2 µM (active)
29 | Cc1sc2c(c1C)C(c1ccc(Cl)cc1)=N[C@@H](CC(=O)OC(C)(C)C)c1nnc(C)n1-2 | 0.148 µM (active)
30 | CN1CCN(C(=O)O[C@H]2c3nccnc3C(=O)N2c2ccc(Cl)cn2)CC1 | inactive
31 | C=C(C)[C@H]1Cc2c(ccc3c2O[C@@H]2COc4cc(OC)c(OC)cc4[C@@H]2C3=O)O1 | 1.87 µM (active)
